Source: the OligoGym collection

biological target: NLRP2; assay: pooled miR-30 sensor sort-seq; sequence = guide strand; conditions: shRNA
Also: reference of the scale not given here.

Sequence | sensor-assay potency score (higher = more potent)
TTACAGTCTTGTGACCTCGAAG | -1.08
TTCAATATATACCTGCACCTAT | -0.184
AAGTCATCTATTTTCAACCTGA | 0.0295
TTTCTGTAAACGCTTGTGCTTC | -0.408
TATACCTGCACCTATTGTCTTT | -0.461
TTTTTCTTCTATTTCTTCCAGC | -0.106
TTCTGTTTTGAAGCGCTCCAGC | -0.763
TTTTTGAACACCACTCTCTGGA | 0.671
TTCGTCTTCAATATATACCTGC | 0.466
TATTTCTTTGAACTGAGCCATC | -1.26
TTTCTCAGTATCAATAATCAGT | -0.723
TACAACTTATGTCGCATCGCAG | -0.571

biological target: NLRP3; assay: as above; conditions: shRNA

Sequence | sensor-assay potency score (higher = more potent)
TCAAACAGCAACTCCATCTTAA | -0.477
TTGTCTAATTCCAACACCTGAA | -0.802
TTCTCTGTCTGACCCCTCGGGA | -1.19
TGTGATGACAACAACACCCGAT | 0.603
TTCTCATAAAGGTCTCTCCTGT | -0.131
TTACAAATAGAGATTCTCGAAA | -0.224
TTTTGGAACAGGTTCATCCTCA | -0.144
TAGATCCACATGGTCTGCCTTC | -0.905
TTGGCTTTCACTTCAATCCATT | -0.825
